According to PMC4336329 (PLoS ONE, 2015):
Hit rate of the full screen: of about 310,000 compounds, about 14,000 (4.5%) showed an effect of 50% or more. Effects have a minus sign here. The full list was thinned out, with strong results kept by preference.

Target: human ether-à-go-go-related gene (hERG) potassium channel (human, UniProt Q12809)
Assay: primary screen, population patch clamp on CHO cells stably expressing hERG; higher = less effect of the substance
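Further: peak tail current of the secondary pulse compared with the same well before compound.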

Sequence of human ether-à-go-go-related gene (hERG) potassium channel (Q12809 whole entry, looked up): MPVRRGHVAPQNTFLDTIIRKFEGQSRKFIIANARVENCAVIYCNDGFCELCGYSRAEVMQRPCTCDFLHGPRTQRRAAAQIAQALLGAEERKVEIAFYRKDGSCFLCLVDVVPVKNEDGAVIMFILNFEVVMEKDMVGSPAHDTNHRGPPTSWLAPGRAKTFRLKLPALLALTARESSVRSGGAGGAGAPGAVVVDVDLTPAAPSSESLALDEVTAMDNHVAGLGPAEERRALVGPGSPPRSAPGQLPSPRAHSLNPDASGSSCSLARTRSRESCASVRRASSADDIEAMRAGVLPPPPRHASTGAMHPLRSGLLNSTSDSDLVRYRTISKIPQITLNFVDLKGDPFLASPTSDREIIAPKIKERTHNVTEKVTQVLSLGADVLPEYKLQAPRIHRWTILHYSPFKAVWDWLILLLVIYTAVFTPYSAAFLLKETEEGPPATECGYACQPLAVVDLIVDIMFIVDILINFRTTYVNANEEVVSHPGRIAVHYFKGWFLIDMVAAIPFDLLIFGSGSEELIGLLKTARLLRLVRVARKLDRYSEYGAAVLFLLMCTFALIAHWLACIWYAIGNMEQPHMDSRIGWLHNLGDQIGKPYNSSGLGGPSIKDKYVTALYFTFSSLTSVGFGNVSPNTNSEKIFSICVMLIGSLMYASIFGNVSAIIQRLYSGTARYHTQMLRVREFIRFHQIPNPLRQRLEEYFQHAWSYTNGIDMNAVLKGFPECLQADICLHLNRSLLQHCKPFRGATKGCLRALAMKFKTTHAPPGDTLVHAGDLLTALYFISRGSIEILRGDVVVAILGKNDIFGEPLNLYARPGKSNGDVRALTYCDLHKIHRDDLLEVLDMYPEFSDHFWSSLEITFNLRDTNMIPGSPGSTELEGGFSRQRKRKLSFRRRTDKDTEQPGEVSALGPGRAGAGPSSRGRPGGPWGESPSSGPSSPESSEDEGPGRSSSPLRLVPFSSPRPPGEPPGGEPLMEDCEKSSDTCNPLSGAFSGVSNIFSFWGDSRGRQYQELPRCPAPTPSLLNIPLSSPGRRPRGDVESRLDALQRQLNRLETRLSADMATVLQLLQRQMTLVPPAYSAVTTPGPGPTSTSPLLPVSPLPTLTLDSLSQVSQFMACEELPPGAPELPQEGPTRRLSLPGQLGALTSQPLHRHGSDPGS

SMILES	hERG current change (%, negative = inhibition) at 10uM [%]
NS(=O)(=O)c1ccc(NC(=S)Nc2ccc(Br)c(Cl)c2)cc1	21.3
C=CCCC(=O)Nc1nc(C)c(-c2csc(Nc3ccccc3OC)n2)s1	3.6
Cc1ccc(S(=O)(=O)Nc2ccc(C(=O)NCc3ccccn3)cc2)cc1	-7.17
CCOC(=O)c1csc(NC(=O)c2ccccc2)n1	-8.86
Cc1cccc(-c2nc(CS(=O)CC(=O)NC3CCCCC3)c(C)o2)c1 (centres unmarked)	-3.93
CCCCCc1cc(=O)oc2c(C(CCN3CCN(c4ccccc4)CC3)c3ccc4c(c3)OCO4)c(OC)cc(OC)c12 (centres unmarked)	18.7
COc1ccc(CN2CCN(Cc3ccccc3)C(CCO)C2)cc1OC (centres unmarked)	-30.7
CCCn1ncc2c(Nc3ccc(C)c(C)c3)ncnc21	-25.2
Cc1c(C(=O)N2CCOCC2)oc2ccccc12	5.05
Cc1ccc2nc(C)n(-c3ccc(F)cc3)c(=O)c2c1	21.3
CC1CCCC(C)N1C(=O)COC(=O)C12CC3CC(CC(Cl)(C3)C1)C2 (centres unmarked)	-18.2
O=C(CN1CCCCC1)N/N=C/c1ccc(Cl)cc1	-66.9
COc1ccc2[nH]c3c(c2c1)CCN=C3C	-18.2
CC(C)(C)c1ccc(OCC(O)CN2CCN(c3ccccn3)CC2)cc1.Cl (centres unmarked)	-16
Cc1ccc(CNc2ccc3c(c2)nc(C)n3C)cc1	-21.9
CC1CCN(C(=O)c2[nH]cnc2C(=O)NC2CCN(C(=O)OC(C)(C)C)CC2)CC1	9.62
O=[N+]([O-])c1cc(N=Nc2ccc3ccccc3c2)ccc1O	12.8
COc1ccc(-c2[nH]ncc2CN2CCC(C(=O)N3CCOCC3)CC2)c(F)c1	5.23
O=C(Nc1ccc(Cc2ccncc2)cc1)c1cccc([N+](=O)[O-])c1	13.6
O=C(Cn1nc(-c2cccc(Cl)c2)ccc1=O)Nc1ccccc1Br	10.7
COc1ccc(Cl)cc1NC(=O)COC(=O)CCCC1=NS(=O)(=O)c2ccccc2N1	21.4

SMILES	hERG current change (%, negative = inhibition) at 10uM [%]
COc1ccc(S(=O)(=O)N(CC(=O)Nc2ccc3c(c2)OCO3)c2ccccc2OC)cc1	18.5
C#CC(C)(C)NC(=O)c1ccccc1OC	1.69
CCCn1cnc2cc(NCc3ccccn3)ccc21	-18.8
COc1ccc(CN(C2CCCC2)S(=O)(=O)c2ccc(-n3cnnn3)cc2)cc1	-43.8
CN1CCN(CCCN2c3ccccc3Sc3ccc(C(F)(F)F)cc32)CC1.Cl	-30.4
Cc1cc(OCc2cc(C(=O)N(C)C3CCOC3)no2)cc(C)c1Cl (centres unmarked)	-73.6
COc1cc(C(C)=O)ccc1OCC(O)CN1CCN(c2cc(C)cc(C)c2)CC1 (centres unmarked)	-56.2
CC(C)(C)c1ccc(OCCN2CCCC2)cc1	-20.6
O=C(Nc1ccnn1C1CCN(Cc2ccccc2F)CC1)C1CCCC1	-45.4
Cc1ccccc1S(=O)(=O)Cc1ccc(C(=O)NCCN(Cc2ccccc2)C(C)C)o1	-55.6
COc1ccc(Cc2nnc(SCC(=O)NCc3ccco3)o2)cc1	8.75
Cc1cc(OCc2cc(C(=O)N(C)Cc3nonc3C)no2)cc(C)c1Cl	11.8
O=C(c1nc2ccccn2c1CNCCCn1ncc2ccccc21)N1CCCC1	-37.7
Cc1cc(S(=O)(=O)Nc2ccc3ccccc3c2)c(C)s1	-0.508
CCN(CCNC(=O)C1CCN(Cc2nc(-c3ccc(Cl)cc3)oc2C)CC1)c1ccccc1	-65.9
Cc1c(NC(=O)c2cccc(F)c2)c(=O)n(-c2ccccc2)n1C	20.5
CC(C)[C@@H](C(=O)NCC1CCC(C(=O)O)CC1)n1nnc2ccccc2c1=O (some centres unmarked)	19.1
CC(/C=C/c1cccc([N+](=O)[O-])c1)=N/NC(=O)c1cccnc1	-22.7
COc1ccc(CNC(=O)[C@H](Cc2c[nH]c3ccccc23)NC(=O)[C@@H]2Cc3ccccc3CN2)cc1	-53.9
COC(=O)c1c(NC(=O)COC(=O)c2ccc(NC(=O)CC#N)cc2)sc2c1CCCCC2	17.6
CCc1ccc(N(C(=O)c2csnn2)C(C(=O)NC(C)(C)C)c2cccnc2)cc1 (centres unmarked)	4.59

SMILES	hERG current change (%, negative = inhibition) at 10uM [%]
ClC1(Cl)CC1CSc1nnc(-c2ccncc2)o1 (centres unmarked)	-16.3
Oc1ccc(N2CCN(c3ccnc4cc(Cl)ccc34)CC2)cc1	-22.7
COc1ccc(/C=N/NC(=O)c2ccncc2)cc1CN1CCCc2ccccc21	-26.1
COc1ccc(CCNc2ncnc3c2oc2ccccc23)cc1OC.Cl	0.357
Clc1ccc(-c2cc(C3CCNCC3)[nH]n2)cc1	-3.21
Cc1cccc(-c2ccc(NC(=O)C3CCN(CC4CC4)CC3)cc2)c1	-70.9
CC(C)N(CCNC(=O)C1CCCN(c2ncnc3c2nc2n3CCCCC2)C1)Cc1ccccc1 (centres unmarked)	-37.3
CCOc1ccc(OCCC(=O)OCC(=O)Nc2ccc3c(c2)OCCO3)cc1	-5.02
Cc1sc2ncnc(N3CCC(C(=O)Nc4ccccc4C(C)(C)C)CC3)c2c1C	-15.2
Cc1ccc(CSc2nc3ccncc3n2CC(=O)Nc2cc(C)cc(C)c2)cc1	7.38
CC1(C)NC(=O)N(CC(O)COC2CCCCC2)C1=O (centres unmarked)	8.64
CC(C)Cc1nc2oc3c(NCc4cccnc4)ncnc3c2c2c1CCC2	-50.8
Cc1ccc2occ(CN3CCN(Cc4ccccc4)CC3)c(=O)c2c1	-45.9
Cn1c(=O)c2c(nc(SCCN3CCOCC3)n2Cc2ccc(F)cc2)n(C)c1=O	-56
CCN(CC(=O)NCc1cccs1)S(=O)(=O)c1ccccc1Cl	-11.3
COc1ccc(OC)c(N2C(=O)CC(Cc3ccc(C)cc3)C2=O)c1 (centres unmarked)	-2.87
COc1cc(CNCCNC(=O)c2nonc2N)ccc1OCc1ccc(Cl)nc1.Cl	-56.4
CCCCN(CC)C(=O)C1CCC(=O)N(c2ccc(OC)cc2)C1c1ccc(OC)c(OC)c1 (centres unmarked)	-10.2
CCOC(=O)C(C)Sc1nc2c(c(=O)[nH]c(=O)n2C)n1CCc1ccccc1 (centres unmarked)	-49.8
O=C(NCCS(=O)(=O)N1CCN(c2ccccc2)CC1)C1CC(=O)N(c2ccc(F)cc2)C1 (centres unmarked)	-1.02
Cc1cccc(NC(=O)c2ccc3c(=O)n4c(nc3c2)CCCCC4)n1	-67.2

SMILES	hERG current change (%, negative = inhibition) at 10uM [%]
Cc1cc2[nH]c(=O)c(=O)[nH]c2cc1S(=O)(=O)Nc1cccc(Cl)c1C	-0.165
CCCCNC(C(=O)Nc1ccc([N+](=O)[O-])cc1Br)c1ccccc1 (centres unmarked)	5.72
COc1ccc(NC(=O)CN(C)CC(=O)Nc2ccc(Cl)cc2F)cc1	-10.6
CCN(CC(=O)Nc1ccc(NC(C)=O)cc1)C(=O)C1CCCC1	-13.9
Clc1ccccc1-c1nn2c(-c3ccncc3)nnc2s1	-7.89
O=C(CC1C(=O)NCCN1Cc1cccc(Oc2ccccc2)c1)NCCc1cscn1 (centres unmarked)	8.01
O=C(COc1ccccc1Cl)Nc1ccc(C(=O)c2ccc(C(=O)O)cc2)cc1	11.7
COc1ccc(OC)c(CN2CCN(C(=O)CCNC(=O)c3ccc(Br)cc3)CC2)c1	-45.7
CCN(C(=O)COC(=O)/C=C/c1ccco1)c1c(N)n(Cc2ccccc2)c(=O)[nH]c1=O	-1.01
CC[n+]1c(/C=C/N(C)c2ccccc2)n(-c2ccccc2)c2ccc(-c3nc4ccccc4s3)cc21.[I-]	-81.1
CCOC(=O)c1c(NC(=O)CSc2nc3ccc(C)cc3[nH]2)sc2c1CC(C)(C)NC2(C)C	-44.3
COc1ccccc1CN1CCCC(C(=O)c2ccccc2SC)C1 (centres unmarked)	-71.1
O=C(CN1C(=O)c2cccc3cccc(c23)C1=O)N1CCCCCC1	9.58
CCN(CCNC(=O)C1CCN(S(C)(=O)=O)CC1)c1ccccc1	-1.8
Oc1ccccc1-c1nc(NCc2ccco2)c2ccccc2n1	1.8
CCCOc1ccc(C(=O)N(Cc2cccs2)C2CCS(=O)(=O)C2)cc1 (centres unmarked)	-8.87
O=C(COC(=O)[C@@H]1CCCN1S(=O)(=O)c1ccccc1F)Nc1ccc(OC(F)F)cc1	-61.7
CCCOC(=O)c1ccc(NC(=O)c2ccccc2OC)cc1	4.44
CCOc1ccc(/C=N/NC(=O)c2ccccc2O)cc1CN1CC2CC(C1)c1cccc(=O)n1C2 (centres unmarked)	-16.7
Cc1ccc(S(=O)(=O)NCC(c2ccccc2)N2CCN(CCC#N)CC2)cc1 (centres unmarked)	-21.5
